High-throughput results (PubChem BioAssay)
Rows were chosen to be rich in hits. Some 1.6% of all compounds tested hit in one or more screens of this group.
ATG4B inh: ATG4B protease inhibitors, primary screen, biochemical, fluorescence, uHTS. hit rate 0.51% among 340,000. ATG4B cleavage of LC3-PLA2, NBD-HPC fluorescence, 1 h. inhibition, % at 8.33 µM. Cysteine protease ATG4B (Homo sapiens), Q9Y4P1; in the data active = inhibition above about 40%
PKA-R1A act: activators of PKA-R1A holoenzyme, primary screen, biochemical, fluorescence polarization, Cy5-IP20, bovine R1A, mouse PKAc | cAMP-dependent protein kinase type I-alpha regulatory subunit (Bos taurus) + … | PKA-R1A dissociation; scaled: DMSO 0%, 113 µM cGMP 100% | activation, % at 11.4 µM | hit rate 0.083% among 340,000 | AID 504707, 2011;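 active = percent activation above the mean of all tested compounds plus 3 SD, cut at about 19% in these data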;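 also: higher means more PKAc released from R1A so a rise in polarization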
NRP1-CendR mod: modulators of CendR peptide binding to NRP-1, primary screen, biochemical, fluorescence polarization, uHTS. FAM-RPARPAR peptide binding to NRP-1. inhibition, % at 25 µM. hit rate 0.85% among 360,000. AID 602438, 2012;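 active = inhibition or corrected inhibition above about 18%, plus a signal ratio from 0.5 to 1.5, limit read from the data, passing the limit was not always enough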
Target sequence (O14786 whole entry, looked up): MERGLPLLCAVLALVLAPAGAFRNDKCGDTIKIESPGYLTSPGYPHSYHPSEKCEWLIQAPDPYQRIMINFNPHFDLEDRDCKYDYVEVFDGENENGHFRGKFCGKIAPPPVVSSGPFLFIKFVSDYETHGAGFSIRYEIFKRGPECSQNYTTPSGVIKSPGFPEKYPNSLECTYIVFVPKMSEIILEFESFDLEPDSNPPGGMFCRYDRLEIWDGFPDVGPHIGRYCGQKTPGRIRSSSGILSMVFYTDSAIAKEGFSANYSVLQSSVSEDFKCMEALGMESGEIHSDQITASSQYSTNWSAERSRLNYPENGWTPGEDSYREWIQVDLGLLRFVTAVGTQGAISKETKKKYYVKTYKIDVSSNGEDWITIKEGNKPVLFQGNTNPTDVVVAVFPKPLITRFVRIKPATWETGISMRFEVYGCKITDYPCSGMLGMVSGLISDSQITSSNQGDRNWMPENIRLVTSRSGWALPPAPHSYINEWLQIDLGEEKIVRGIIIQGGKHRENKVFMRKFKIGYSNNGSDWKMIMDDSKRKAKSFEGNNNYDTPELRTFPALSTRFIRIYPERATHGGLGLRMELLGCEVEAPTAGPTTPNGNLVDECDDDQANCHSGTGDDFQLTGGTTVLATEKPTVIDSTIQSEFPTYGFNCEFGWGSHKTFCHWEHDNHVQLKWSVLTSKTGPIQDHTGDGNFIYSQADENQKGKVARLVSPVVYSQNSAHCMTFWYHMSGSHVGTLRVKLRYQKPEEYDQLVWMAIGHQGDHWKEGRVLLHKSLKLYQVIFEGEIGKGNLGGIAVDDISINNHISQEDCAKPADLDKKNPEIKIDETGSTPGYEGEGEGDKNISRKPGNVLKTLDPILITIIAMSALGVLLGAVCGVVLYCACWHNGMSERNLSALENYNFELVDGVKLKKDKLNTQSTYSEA
VLA-4 inh: inhibition in human VLA-4 binding assay, primary screen, VLA-4 allosteric modulator project, MLPCN library, flow cytometry, VLA-4 expressing cells; Integrin alpha-4 (Homo sapiens), P13612; ligand binding flow cytometry; inhibition, % (about 7 µM as worked out from the volumes in the protocol); hit rate 0.2% among 330,000; AID 2557, 2010
PKA-R2B activ: activators of PKA-R2B holoenzyme, primary screen, biochemical, fluorescence polarization, Cy5-IP20, human. cAMP-dependent protein kinase catalytic subunit beta (Homo sapiens) + cAMP-dependent …. AID 504700, 2011. PKA-R2B holoenzyme dissociation; R2B truncated from residue 108, S112A mutant; 0% DMSO only, 100% 113 µM cGMP. activation, % at 11.4 µM. hit rate 0.079% among 340,000;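 active = activation above a cutoff set at the mean over all compounds plus 3 SD, cut at about 18% in these data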;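 also: higher means more holoenzyme dissociation and a rise in polarization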
ATG4B conf: ATG4B protease inhibitors, retest, confirmation, biochemical, fluorescence, single concentration | shares compounds with ATG4B inh | ATG4B protease fluorescent substrate cleavage assay | inhibition, % at 8.33 µM | hit rate 92% among 320 | AID 504757, 2011; in the data active = inhibition above about 39%
PLA2 ctr: PLA2 enzyme inhibition, counter-screen for ATG4B inhibitor project, biochemical, single concentration, uHTS hits | inhibition, % at 8.33 µM | purified PLA2, NBD-C6-HPC fluorescence, 45 min | shares compounds with ATG4B inh | AID 588402, 2011 | hit rate 66% among 1,600
* marks the source's active call; other numbers are inactive results; nt = no result shown. Rule as the data show it, unless noted: active = inhibition above about 50%; inactive = the rest.

SMILES	ATG4B inh	PKA-R1A act	NRP1-CendR mod	VLA-4 inh	PKA-R2B activ	PLA2 ctr	others
CCNC(=O)c1ccc(CSc2nc3ccccc3s2)cc1	8.5	-4.3	15.2	4.8	-5.5	nt
O=C(Nc1ccc2nc(-c3ccco3)c(-c3ccco3)nc2c1)NC1CC1	54.8*	0.5	-15.4	nt	-11.5	60.3*
Cc1ccc(-c2cc(-c3ccccc3C)[nH]n2)c(O)c1	57.2*	-12.7	4.8	17.6	1.8	74.3*
CCOc1ccccc1N1CCN(C(=S)NCc2ccco2)CC1	3.9	5.1	4.3	-0.5	-12.0	nt
COc1ccccc1CNC(=O)Nc1nc(C(N)CCc2ccccc2)cs1 (stereo not drawn)	nt	nt	9.1	nt	nt	nt
O=c1[nH]c(Nc2ccccc2)cc2cc(Br)ccc12	36.2	-2.9	-16.2	-15.0	-6.5	nt
Fc1ccc(CNC(=S)Nc2cccc(Cl)c2)cc1	60.9*	-13.3	-5.1	13.8	-11.2	67.4*
CCOC(=O)c1c(C)c(C)n2c1NC(=O)C2	nt	nt	-136.0	nt	nt	nt
C=CCn1c(SCC(=O)Nc2sccc2C(N)=O)nc2ccc(Cl)cc2c1=O	7.6	4.4	-20.4	-11.6	-2.7	nt
O=c1c(CO)cc(CO)cc(CO)c1O	-3.7	7.3	13.2	2.6	1.1	nt
O=c1c2ccccc2nc(SCc2cn3ccsc3n2)n1-c1ccccc1	60.0*	-13.2	-15.7	4.1	-4.1	72.8*
O=C(NNC(=S)Nc1ccc(Cl)c(Cl)c1)c1cccc([N+](=O)[O-])c1	85.5*	nt	-4.9	2.0	nt	91.0*
O=C(c1ccccc1)c1ccccc1C(=O)N1CCN(Cc2ccccc2F)CC1	4.4	-7.2	-0.4	nt	-12.0	nt
COc1ccccc1CNCC(=O)NCc1ccc(C)cc1	0.0	-11.8	-6.7	15.4	-7.0	nt
CC1(C)CC(NC(=O)COc2ccc3c4c(c(=O)oc3c2)CCCC4)CC(C)(C)N1	-1.8	-2.1	8.2	-0.5	0.1	nt
C#CCOCCOCCOCCNc1nc(N2CCN(C(=O)CCCCCCCCCCNC(=O)[C@H](CCCCN)n3cc(C[C@@H](C)CC)nn3)CC2)nc(N2CCN(C(=O)CCCCCCCCCCNC(=O)[C@H](CCCN=C(N)N)n3cc(C[C@@H](C)CC)nn3)CC2)n1	88.1*	-0.2	39.6*	14.1	0.4	81.1*
O=c1c2ccccc2nc(SCc2nnc(-c3ccccc3)o2)n1-c1ccc(F)cc1F	62.1*	-8.6	3.7	0.8	2.8	69.4*
Cc1cc(NC(=O)Nc2ccc(C)c(C)c2)no1	-11.7	-11.4	4.4	9.5	4.6	nt
O=C(c1cc(-c2ccco2)on1)N1CCc2ccccc2C1	46.2*	-4.2	-38.5	4.0	-0.4	58.5*
CCCn1c(C)nnc1SCC(=O)NC1CCCCC1	-4.9	-5.5	20.3	12.7	0.9	nt
Cc1ccc(S(=O)(=O)Nc2ccc(N3CCOCC3)cc2)cc1C	-9.9	-7.9	-5.0	1.6	-8.7	nt
O=C(O)CN1C(=O)/C(=C\c2cc(Br)ccc2OCc2ccccc2Cl)SC1=S	49.8*	-10.4	-76.4	3.9	-6.6	81.1*
CCn1c(C(=O)N2CCc3ccccc3C2)cc2oc3ccccc3c21	43.5*	-15.1	8.1	6.9	6.3	72.3*
COc1ccc(Cl)cc1-n1c(=S)sc2c(=O)[nH]c(SCC(=O)NCCC(C)C)nc21	41.5*	2.2	5.2	nt	6.1	41.2	ATG4B conf=73.4*
O=C(CN1C(=O)/C(=C/c2ccco2)SC1=S)Nc1ccc(C(=O)O)c(O)c1	61.6*	-6.2	-149.1	24.0	0.2	20.1	ATG4B conf=57.4*
SMILES	ATG4B inh	PKA-R1A act	NRP1-CendR mod	VLA-4 inh	PKA-R2B activ	PLA2 ctr	others
O=C(CNCC1CCCCC1)Nc1ccccc1N1CCCCC1	41.1*	2.8	2.1	-3.9	3.5	39.1	ATG4B conf=64.5*
O=C(Nc1ccccc1N1CCCC1)c1cccc(-c2cc3ccccc3oc2=O)c1	57.5*	1.0	-5.3	9.6	14.4	66.7*
CC(OC(=O)CSc1ccccc1)C(=O)NC1CCCCC1C (stereo not drawn)	1.9	4.7	-3.0	nt	-13.9	nt
CCOC(=O)c1sc(NC(=O)CSC(=S)N2CCN(C)CC2)nc1C	15.1	2.2	6.9	10.8	-3.0	nt
S=C(NCc1ccccc1)Nc1ccc(Oc2ccccc2)cc1	56.8*	-11.1	-14.1	3.5	-7.2	66.5*
CC(C)(C)n1ncc2c(=O)n(Cc3ccccc3Br)cnc21	40.6*	-13.3	3.1	7.1	-15.9	42.5	ATG4B conf=68.6*
O=S1(=O)CC(N2CCN(CCO)CC2)CN1Cc1cn(Cc2ccccc2)nn1 (stereo not drawn)	nt	nt	2.7	nt	nt	nt
Cc1cccc(C)c1NC(=O)CCCSc1nc2ccccc2s1	46.6*	0.7	2.8	-3.8	-11.5	31.2
O=C(CNC1CCCCCC1)Nc1ccccc1N1CCCCC1	45.6*	-14.0	1.3	6.8	-1.4	52.9*
Oc1ccc(N=Nc2nc(-c3ccccc3)c(-c3ccccc3)[nH]2)cc1	48.1*	-16.6	-95.5	11.3	-15.2	39.6	ATG4B conf=67.5*
CCC(NC(=S)NCc1ccc(F)cc1)c1ccc(C(C)C)cc1 (stereo not drawn)	53.9*	-11.6	15.5	-1.7	-0.7	76.8*
COc1ccccc1CCC(=O)N1CCN(S(=O)(=O)c2cc(C(F)(F)F)ccc2Cl)CC1	3.9	-6.2	-1.8	1.7	-6.0	nt
CN(C)c1cccc(C(=O)n2cc(C(=O)c3cc(F)ccc3O)cn2)c1	50.9*	-1.9	-26.9	4.5	-8.4	1.7	ATG4B conf=50.3*
Cc1cccc(NC(=S)NNC(=O)c2csc3c2CCCC3)c1	43.1*	-17.2	6.6	0.7	-0.2	43.2	ATG4B conf=71.1*
CC(C)(C)N1C(=O)c2ccccc2NC(=O)C1C(=O)NCCc1ccccc1F (stereo not drawn)	nt	nt	-18.9	nt	nt	nt
